# Screening data as filed in PubChem BioAssay.
# Rows were chosen to be rich in hits. Some 19% of all compounds tested hit in one or more screens of this group.
# HT1080 IDH1KD tx = qHTS for induction of synthetic lethality in tumor cells producing 2HG: qHTS for the HT-1080-IDH1KD cell line; HT-1080 IDH1 knockdown viability, ATP luminescence, 48 h; Potency, µM (top dose mostly 46.1 µM), for the others: top-dose activity, negative = toxicity, most hits filed as cytotoxic; 360,000 compounds, 2% hits;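 note: 0% = DMSO wells and -100% = cell-free medium wells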
#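 HT-1080-IDH1KD cells (IDH1 knocked down), 750/well in RPMI with 5% FBS, treated with compound 48 h at 37 degrees C. Viability by CellTiter-Glo luminescence, normalised to DMSO and no-cell wells; concentration-response curves classed.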
# HT1080NT lethal = qHTS for induction of synthetic lethality in tumor cells producing 2HG: qHTS for the HT-1080-NT fibrosarcoma cell line; HT-1080-NT fibrosarcoma viability, CellTiter-Glo ATP luminescence, 48 h; Potency, µM (series often up to 46.1 µM), inactives show at the top dose activity, negative = less viability, usual class: cytotoxic; 360,000 compounds, 1.6% hits; AID 686970, 2013;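 note: NT is the 2HG producing partner of a matched IDH1 knockdown line; 0% = DMSO-treated cells and -100% = media-only wells without cells; nearly all actives have a fitted effect of over 55% in size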
#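 750 cells/well, RPMI + 5% FBS; 2 h settle, compound pin-transfer, 48 h at 37 degrees C. CellTiter-Glo 10 min RT, luminescence. Normalized to DMSO and media-only wells.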
# KB-3-1 cytotox = qHTS assay for MDR1-selective chemotherapeutics: Primary screen using the parental adenocarcinoma cell KB-3-1. KB-3-1 viability, CellTiter-Glo ATP luminescence, 72 h. Potency, µM (top dose mostly 46.1 µM), most hits filed as cytotoxic. 400,000 compounds, 1.4% hits. AID 1347075, 2019; note: nearly all actives have a fitted effect of over 60% in size
#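 Screening of KB-3-1 cells (DMEM, 10% FBS, phenol-red free) ran from lowest to highest compound concentration; after 72 h at 37 °C viability was read luminescently and curves fitted.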
# DT40 TDP1 CPT = qHTS for Inhibitors of human tyrosyl-DNA phosphodiesterase 1 (TDP1): qHTS in cells in presence of CPT; chicken DT40 Tdp1-/-;hTDP1 cells + 20 nM CPT, ATP luminescence, 48 h; Potency, µM (series often up to 46.2 µM), without a hit: at the top dose activity change, negative = growth inhibition, usual class: inhibitors; 420,000 compounds, 12% hits; AID 686979, 2013; note: nearly all actives have a fitted effect of over 55% in size
#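 Chicken DT40 Tdp1-/- cells stably complemented with human TDP1 were seeded at 400 cells/well in medium containing 20 nM camptothecin, exposed to pin-transferred compounds, and grown at 37 °C for at least 48 hr. Viability was read as ATP luminescence.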
# KB-V1 MDR tox = qHTS assay for MDR1-selective chemotherapeutics: Primary screen using the drug-selected MDR subline cells KB-V1; Potency, µM (top dose mostly 46.1 µM), usual class: cytotoxic; KB-V1 MDR cells viability, CellTiter-Glo, 72 h; 400,000 compounds, 3.4% hits; note: nearly all actives have a fitted effect of over 60% in size
#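 Cytotoxicity via CellTiter-Glo luminescence after 72 h compound exposure at 37 degrees C. Cells: drug-selected KB-V1 line, DMEM phenol-red free plus 10% FBS. Compounds tested at multiple concentrations; normalized data fitted to concentration-effect curves.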
# DT40 TDP1 no CPT = qHTS for Inhibitors of human tyrosyl-DNA phosphodiesterase 1 (TDP1): qHTS in cells in absence of CPT | DT40 Tdp1-/- hTDP1 cells, no CPT, ATP luminescence, 48 h | Potency, µM (highest dose often 46.2 µM), for the others: at the top dose activity change, negative = growth inhibition, most hits filed as inhibitors | 420,000 compounds, 15% hits | AID 686978, 2013; note: nearly all actives have a fitted effect of over 55% in size
#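 Cells were dispensed at 400 per well, compounds added by pin tool, plates incubated ≥48 hr at 37 °C, then CellTiter-Glo added for 30 min at room temperature before luminescence reading. Line: DT40 Tdp1-/- complemented with hTDP1; camptothecin omitted.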
# * marks the source's active call; other numbers are inactive results; i = inactive; ? = inconclusive; / = no result given; [ ] = dose if it differs, or a comment. Calls come from the whole dose curve; as a rule, active = well fitted curve in the direction sought with a large enough effect; inconclusive = small, poorly fitted or top-dose-only effect, or another doubt; inactive = no such curve, though single readings can be large; an effect the other way counts as inactive or inconclusive. Unless noted, % is set by controls: 0 for no effect and ±100 for the full control effect; potency is the fitted concentration of half-maximal effect.
SMILES,HT1080 IDH1KD tx,HT1080NT lethal,KB-3-1 cytotox,DT40 TDP1 CPT,KB-V1 MDR tox,DT40 TDP1 no CPT
Cc1ncc(C(O)c2ccc(N(C)C)cc2)n1Cc1ccccc1 (stereo not drawn),3%,-13%,i,?,i,23µM*
CCOc1ccccc1/C=C/c1onc(C)c1S(=O)(=O)N1CCC(C(=O)NC)CC1,8%,0%,i,?,i,?
COc1ccccc1N1CCN(C(=O)c2cc(N3C(=O)C4C5CCC(C5)C4C3=O)ccc2Cl)CC1 (stereo not drawn),-1%,-1%,i,?,4.1µM*,?
Cc1nc2ccccn2c1-c1nnco1,11%,6%,i,7%,?,-23%
Cc1ccc2c(c1)C(c1ccccc1)N(C(=O)c1ccc(Br)o1)CC(=O)N2 (stereo not drawn),-22%,?,i,21µM*,i,21µM*
O=C(Cc1cccc2ccccc12)Nc1nc(-c2cccc([N+](=O)[O-])c2)cs1,?,-21%,i,?,i,?
COC(=O)c1c(-c2cccs2)csc1NC(=O)c1ccc(Br)cc1,/,/,i,?,i,?
O=c1c2cc([N+](=O)[O-])ccc2sn1-c1ccccc1,-3%,-5%,i,4.6µM*,i,2.9µM*
Cc1ccc(C(=O)NC(=C(Cl)Cl)S(=O)(=O)c2ccccc2)cc1,?,?,i,?,16µM*,21µM*
COc1cc(C(=O)N(C)C2CCCCC2)cc(OC)c1OC,0%,-8%,i,?,i,?
Cc1ccc(C(=O)N2CC(C)SC2=Nc2cccc(S(=O)(=O)N(C)C)c2)cc1 (stereo not drawn),-11%,-2%,i,29µM*,i,?
Cc1cc(C)cc(N(C(=O)c2csnn2)C(C(=O)NC2CCCC2)c2cccnc2)c1 (stereo not drawn),5%,-4%,i,-10%,i,-22%
CCCn1c(=N)c(C(=O)NC2CCCC2)cc2c(=O)n3cccc(C)c3nc21,-1%,0%,i,?,?,12µM*
CCOCCCn1c(SCC(=O)NCc2ccccc2)nc2c(sc3ccccc32)c1=O,/,/,i,-26%,i,?
CCn1c(-c2ccccc2O)n[nH]c1=S,?,?,i,-27%,i,-8%
NNc1nc(NCc2ccccc2)nc(N2CCOCC2)n1,0%[9.24 µM],-17%,i,-7%,?,?
CCOc1cc(/C=N/Nc2nc(-c3cccc(S(=O)(=O)N4CCCC4)c3)cs2)ccc1O,-3%,-2%,i,13µM*,13µM*,8.2µM*
CO[C@H]1CN(C)C(=O)c2ccc(NC(=O)C3CCC3)cc2OC[C@H](C)N(CC2CCCCC2)C[C@@H]1C,?,?,?,?,?,21µM*
O=c1[nH]c(=O)n(CCCc2ccccc2)cc1-c1ccccc1,24%,8%,i,-28%,13µM*,-26%
COC(=O)c1scc(-c2ccc(C)cc2)c1S(=O)(=O)N1CCN(c2cccc(OC)c2)CC1,/,/,i,9.2µM*,i,5.8µM*
CCOc1ccc(OCC)c(NC(=O)CSc2nc3ccccc3c(=O)n2C)c1,-25%,-14%,i,16µM*,i,21µM*
CCNC(=O)C1CCN(Cc2cc3ccccc3n2Cc2ccc(C)cc2)CC1,/,/,i,23µM*,i,21µM*
COc1ccc(-c2onc(C)c2-c2cnn(-c3ccccc3)c2)c(O)c1,?,-8%,i,?,i,21µM*
Cc1csc(NC(=O)C(C)Oc2ccc(Cl)cc2C)n1 (stereo not drawn),-4%,-10%,i,?,i,?
CC(=O)c1cccc(NC(=O)Cn2c(=O)oc3cc(S(=O)(=O)NC4CCCC4)ccc32)c1,/,/,i,?,i,?
SMILES,HT1080 IDH1KD tx,HT1080NT lethal,KB-3-1 cytotox,DT40 TDP1 CPT,KB-V1 MDR tox,DT40 TDP1 no CPT
CCCCN(CCCC)/C(N)=N/c1nc(C)cc(C)n1,-11%,-14%,i,23µM*,i,?
CCCCNC(=O)C(NC(=O)c1cnc(C)cn1)C(=O)c1ccccc1 (stereo not drawn),18%,14%,i,-3%,?,0%
CCOc1c(Cl)cc(Cl)cc1CNCCSc1nnnn1C,/,/,i,?,i,?
CNc1nc(-c2ccc3c(c2)CCN3C(=O)c2ccccc2C)cs1,-6%,-19%,?,?,i,16µM*
C=CCc1cccc2cc(-c3nc4ccc(C(=O)O)cc4[nH]3)c(=O)oc12,/,/,i,1%,i,-11%
CC(=O)Nc1ccc(S(=O)(=O)NNC(=O)c2cc3c4ccccc4n(C)c3s2)cc1,-9%,-20%,i,5.2µM*,i,5.2µM*
CCOCCCn1c(=NC(=O)c2cccnc2)c(C(=O)OCC)cc2c(=O)n3ccccc3nc21,9%,6%,?,?,?,?
Cc1ccccc1OCCN1CCC(Cc2ccccc2)CC1,-2%,-7%,i,?,i,21µM*
COc1cccc(NC(=O)C2CCOC2=O)c1 (stereo not drawn),-1%,2%,i,-6%,i,-7%
Cc1cc2cc(CCNC(=O)C(=O)c3c[nH]c4ccccc34)c(=O)[nH]c2cc1C,13µM*,?,i,15µM*,?,18µM*
NC(=O)CC(NC(=O)c1ccccc1)c1ccc(NCCc2ccc(F)cc2)c([N+](=O)[O-])c1 (stereo not drawn),10%,0%,i,?,?,?
COc1ccc2oc(-c3ccc(C)c(NC(=O)c4ccc5c(c4)OCCO5)c3)nc2c1,/,/,i,?,i,16µM*
O=C(Cc1ccccc1)N(Cc1cccnc1)c1nc2ccc(F)cc2s1,/,/,/,?,/,-7%
COc1ccc2[nH]c(=O)c(CNc3ccccc3C)cc2c1,1%,-7%,i,9.2µM*,i,23µM*
Cc1nn(Cc2c(Cl)cccc2Cl)c(Cl)c1/C=C/C(=O)OCC(=O)NCC(F)(F)F,9%,4%,i,?,i,?
COc1ccc([C@H]2CC(=O)C=C(c3cc(Br)ccc3OC)C2)cc1,?,-18%,?,18µM*,?,16µM*
